These results are taken from the supplement of paper PMC6555819.

The first assay concerns FXR:RXRa (NR concentration 270 nM, RXRa partner concentration 90 nM). The assay can be described thus: PBM binding z-score (relative to random genomic background probes); higher = stronger binding; sequences stand for … in GC…GCGATTGACAGCGTAGAATGAAGG
The gist of the method: (§1)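 Antibodies against each partner of ligand-free nuclear receptor dimers (one per run) detected binding on custom Agilent 4×180K protein-binding microarrays after 1 h incubation. The double-stranded probes had 34-nt variable regions carrying direct-repeat seeds, single-nucleotide variants, half-site ablations and random human genomic background sequences. Binding z-scores, from regression-normalized fluorescence, use the random background probes as reference.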
With AGTCGAAGTTCACTAGGTAACGTAAGATTCAGCT, the PBM binding z-score came to 1.2.

For GCTAGTTGGTCCGTAAAAGGTCACACACCGGTCG, the PBM binding z-score amounted to 3.14.

As to CGAACTAGGTCAGAACAGGACAGTGAAGGATGAT, the PBM binding z-score amounted to 1.69.

In turn, CGAAATAGGTCAGAACAGGACAGTGAAGGATGAT yielded a PBM binding z-score of 2.81.

Turning to TAGCCTAGGTCATTCTGGGGCCAGTATAGAAAGC, the PBM binding z-score amounted to 4.29.

On to ATACCAAGGTGATCGTGACGTCGTTGATACTAAC, for which the PBM binding z-score stood at 0.364.

Sequence CGTCCAAGGTCAAGGTTAGTGAAAGAGACTCGAA registered a PBM binding z-score of 6.97.

Sequence TCGAGTAGGTTAGTCGGGGGATTCAGCCAACATA had a PBM binding z-score of 0.552.

The sequence GCTCGGAGGGCAAGGTCAGAGCTTTGTCCGTAGA returned a PBM binding z-score of 2.16.

Sequence CCGAGTAGGTTATGGGGCATTCATGCAACGGTGA yielded a PBM binding z-score of 0.225.

With ACTAGCAGTCCAAGGGTCACTCAAGATTAGTCCG, the PBM binding z-score was 2.25.

ATCGAAAGGTCCTGAGGTGAGTATACAGAAAGGC: the PBM binding z-score amounted to 0.12.

AGTCAAAGTTCACTTGGTAACGTAAGATTCAGCT returned a PBM binding z-score of 4.85.

Sequence TCTAGCACGCCAGAGGGTCACTCAAGAGGTACGG displayed a PBM binding z-score of 1.04.

As to CCAACTAGGTCAAGGTCAAAGTCGGTTTGTGCCA, the PBM binding z-score is 6.64.

TCAGACAGGTGAAGGTAACACAGGTACGCAGTCG: the PBM binding z-score was determined as 1.04.

As to TTACCAAGGTGAGCTGAGGTCGTCGATCCAACTC, the PBM binding z-score is 1.73.

Consider TCATATAGGTAAATGCTAGGTGAGAGTCCGATCT, for which the PBM binding z-score was -0.733.

Consider TCTTGTAGATTAAAGGTTAAGAAAGCCGAAGCCT, for which the PBM binding z-score stood at 1.25.

In turn, TCAGACAGGTGCAGGTAACTCAGGTACGCAGTCG had a PBM binding z-score of 0.317.

In turn, CGTCAAAGTTCAACTAAAGTAACGTAAAGCACGC showed a PBM binding z-score of 6.66.

On to AATACAGGGTCACTAGGCCAGACTAGGTACGAAT, for which the PBM binding z-score came to 6.12.

TTACCATGGTGAGCTGAGGTCGTTGATCCAACTC registered a PBM binding z-score of 0.322.

For the sequence CAGCCTAGGTCAGGGCCAGTAAAGGAGGAACGTT, the PBM binding z-score was determined as 1.69.

Sequence TCTTGTAGATCAATAGAGTTTAAGAAAGTGCGCT displayed a PBM binding z-score of 0.426.

TCGAGGAGGTTACCAATGGGGCATTCAGCTTTCT: the PBM binding z-score amounted to 0.893.

The sequence CGTCCAAGGTCAGAGATGTCAGTGAATGCCGAGT had a PBM binding z-score of 4.67.

Consider CACACTAGGTCACGAAAGGTCAAAGTCGAATGAC, for which the PBM binding z-score turned out to be 7.55.

Consider GATACAGGGTCAGCTAGAGGCAAGAGTATGGAAA, for which the PBM binding z-score worked out at 4.32.

CGAACTAGGTCACAACAGGACAGTGAAGGATGAT gave a PBM binding z-score of 3.29.

ATATGTAGGTTTAGGGTCATTCAGGTTGGTTCGC returned a PBM binding z-score of 4.11.

The sequence CCGACTGGGGCAAGGTTAGCATAACGCACAGCCA registered a PBM binding z-score of -0.312.

In turn, CGTCCAAGGTCATCGGAGGTCAGTGAAGACAGAT displayed a PBM binding z-score of 8.01.

With TCTCGGAGGACACGAAAGGTCAGAGTTCGACATC, the PBM binding z-score came out at 3.3.

In turn, CCTACTGGCCCACGAAAGGTCATTGATTCAGTGA had a PBM binding z-score of 3.58.

For TCATATAGGTAAAGGCGAAAGTCGAACGATATGA, the PBM binding z-score stood at 0.173.

As to CAAACTAGGTCAGAGAGGTCAAAGTCCGTGCGTA, the PBM binding z-score came to 6.28.

TAGCCTAGGTCAGATCGGGCCAGTATCCGCTATA returned a PBM binding z-score of 2.

For CTCGAAAGGCCGGTTGAGGTGAGTATACGGATAA, the PBM binding z-score was -0.00227.

The next assay concerns LXRa:RXRa (NR concentration 270 nM, RXRa partner concentration 90 nM). The assay is described as above. The gist of the method: as §1
In turn, AGTCGAAGTTCACTAGGTAACGTAAGATTCAGCT displayed a PBM binding z-score of 1.74.

With GCTAGTTGGTCCGTAAAAGGTCACACACCGGTCG, the PBM binding z-score was 4.48.

Sequence CGAACTAGGTCAGAACAGGACAGTGAAGGATGAT returned a PBM binding z-score of 0.689.

For the sequence CGAAATAGGTCAGAACAGGACAGTGAAGGATGAT, the PBM binding z-score amounted to 2.42.

TAGCCTAGGTCATTCTGGGGCCAGTATAGAAAGC yielded a PBM binding z-score of 3.66.

ATACCAAGGTGATCGTGACGTCGTTGATACTAAC: the PBM binding z-score was 0.342.

The sequence CGTCCAAGGTCAAGGTTAGTGAAAGAGACTCGAA came in with a PBM binding z-score of 5.24.

Regarding TCGAGTAGGTTAGTCGGGGGATTCAGCCAACATA, the PBM binding z-score is 0.506.

With GCTCGGAGGGCAAGGTCAGAGCTTTGTCCGTAGA, the PBM binding z-score came out at 2.05.

As to CCGAGTAGGTTATGGGGCATTCATGCAACGGTGA, the PBM binding z-score was 0.548.

In turn, ACTAGCAGTCCAAGGGTCACTCAAGATTAGTCCG had a PBM binding z-score of 2.99.

In the case of ATCGAAAGGTCCTGAGGTGAGTATACAGAAAGGC, the PBM binding z-score came to 0.275.

As for AGTCAAAGTTCACTTGGTAACGTAAGATTCAGCT, the PBM binding z-score is 5.05.

In the case of TCTAGCACGCCAGAGGGTCACTCAAGAGGTACGG, the PBM binding z-score amounted to 1.11.

CCAACTAGGTCAAGGTCAAAGTCGGTTTGTGCCA displayed a PBM binding z-score of 5.56.

TCAGACAGGTGAAGGTAACACAGGTACGCAGTCG gave a PBM binding z-score of 1.17.

With TTACCAAGGTGAGCTGAGGTCGTCGATCCAACTC, the PBM binding z-score was found to be 0.879.

As for TCATATAGGTAAATGCTAGGTGAGAGTCCGATCT, the PBM binding z-score was 0.512.

TCTTGTAGATTAAAGGTTAAGAAAGCCGAAGCCT returned a PBM binding z-score of 1.98.

Consider TCAGACAGGTGCAGGTAACTCAGGTACGCAGTCG, for which the PBM binding z-score was 0.617.

In turn, CGTCAAAGTTCAACTAAAGTAACGTAAAGCACGC displayed a PBM binding z-score of 6.26.

AATACAGGGTCACTAGGCCAGACTAGGTACGAAT showed a PBM binding z-score of 5.24.

As for TTACCATGGTGAGCTGAGGTCGTTGATCCAACTC, the PBM binding z-score is 0.0093.

CAGCCTAGGTCAGGGCCAGTAAAGGAGGAACGTT: the PBM binding z-score amounted to 0.93.

In the case of TCTTGTAGATCAATAGAGTTTAAGAAAGTGCGCT, the PBM binding z-score turned out to be 0.959.

TCGAGGAGGTTACCAATGGGGCATTCAGCTTTCT returned a PBM binding z-score of 2.72.

With CGTCCAAGGTCAGAGATGTCAGTGAATGCCGAGT, the PBM binding z-score was determined as 2.73.

The sequence CACACTAGGTCACGAAAGGTCAAAGTCGAATGAC came in with a PBM binding z-score of 8.25.

In turn, GATACAGGGTCAGCTAGAGGCAAGAGTATGGAAA displayed a PBM binding z-score of 2.35.

With CGAACTAGGTCACAACAGGACAGTGAAGGATGAT, the PBM binding z-score came to 4.76.

In turn, ATATGTAGGTTTAGGGTCATTCAGGTTGGTTCGC came in with a PBM binding z-score of 3.91.

CCGACTGGGGCAAGGTTAGCATAACGCACAGCCA yielded a PBM binding z-score of -0.11.

CGTCCAAGGTCATCGGAGGTCAGTGAAGACAGAT returned a PBM binding z-score of 7.87.

Sequence TCTCGGAGGACACGAAAGGTCAGAGTTCGACATC showed a PBM binding z-score of 4.16.

With CCTACTGGCCCACGAAAGGTCATTGATTCAGTGA, the PBM binding z-score came to 4.35.

On to TCATATAGGTAAAGGCGAAAGTCGAACGATATGA, for which the PBM binding z-score stood at 0.402.

As for CAAACTAGGTCAGAGAGGTCAAAGTCCGTGCGTA, the PBM binding z-score is 6.16.

The sequence TAGCCTAGGTCAGATCGGGCCAGTATCCGCTATA returned a PBM binding z-score of 1.05.

For CTCGAAAGGCCGGTTGAGGTGAGTATACGGATAA, the PBM binding z-score is -0.411.
